According to PubChem BioAssay (Tox21):
Where “and” joins values, the source holds several entries; their conditions need not be identical. Equal values may be shown once. Records with an inconclusive call do not appear. Some structures have more than one record in an assay (separate samples or runs), and their calls can disagree. Calls of active or inactive are those of the source. Unless noted, the call rests on the fitted dose curve; in most records, active means well fitted curve in the direction sought with a large enough effect in the repeat runs; inconclusive means weak or mixed curves; inactive means no such curve, though single readings can be large; an effect the other way counts as inactive or inconclusive.

How the values were obtained:
[1] = target: Retinoic acid receptor RXR-alpha (Homo sapiens) (UniProt P19793); assay: qHTS assay to identify small molecule agonists of the RXR signaling pathway (AID 1159527; calls by dose curve; further: nearly all actives have a fitted effect of over 35% in size; further: potency means the concentration at half of the fitted maximal effect)
Sequence of Retinoic acid receptor RXR-alpha (Homo sapiens) (P19793 whole entry, looked up): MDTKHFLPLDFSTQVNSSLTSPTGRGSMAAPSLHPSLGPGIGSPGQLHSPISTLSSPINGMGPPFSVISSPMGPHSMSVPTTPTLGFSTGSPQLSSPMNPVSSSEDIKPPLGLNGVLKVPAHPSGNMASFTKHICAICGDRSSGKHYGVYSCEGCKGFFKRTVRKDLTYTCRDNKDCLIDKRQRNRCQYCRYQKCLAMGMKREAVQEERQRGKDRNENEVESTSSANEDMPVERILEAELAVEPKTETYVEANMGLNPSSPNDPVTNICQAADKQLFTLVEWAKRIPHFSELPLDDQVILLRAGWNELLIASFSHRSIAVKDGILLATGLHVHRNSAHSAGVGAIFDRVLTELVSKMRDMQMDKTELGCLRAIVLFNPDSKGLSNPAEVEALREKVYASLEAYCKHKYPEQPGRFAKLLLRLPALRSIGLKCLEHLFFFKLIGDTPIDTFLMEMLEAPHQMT
Procedure, shortened: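 Agonist mode; 9-cis retinoic acid positive control. HEK 293T UAS-bla reporter cells, 2% charcoal-stripped FBS, 16 hr compound exposure at 37 C/5% CO2. LiveBLAzer B/G FRET substrate 2 hr RT; ex 405, em 460/530 nm.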

[2] = qHTS assay to identify small molecule agonists of the RXR signaling pathway - cell viability counter screen (AID 1159529); further: series mostly up to about 77 µM; nearly all actives have a fitted effect of over 50% in size
Procedure, shortened: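 Luminescence from CellTiter-Glo (30 min, RT) measured viability in the same wells as the beta-lactamase reporter readout. Cells: GeneBLAzer RXR-alpha HEK 293T, 2% charcoal-stripped FBS. Compound exposure 16 hr, 37 C.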

[3] = qHTS assay to identify small molecule antagonists of the retinoid acid receptor (RAR) signaling pathway - cell viability counter screen (AID 1159551); further: nearly all actives have a fitted effect of over 35% in size
Procedure, shortened: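 Following overnight attachment, C3RL4 reporter cells received DMSO-dissolved compounds and then retinol (1 uM final). Six hours later at 37 C, ATP content was measured by CellTiter-Glo luminescence.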

[4] = qHTS assay to identify small molecule antagonists of the retinoic acid receptor (RAR) signaling pathway (AID 1159552; further: nearly all actives have a fitted effect of over 50% in size; further: potency means the concentration at half of the fitted maximal effect)
Procedure, shortened: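 Luminescence from a RARE luciferase reporter in C3RL4 cells served as read-out. Cells received compounds together with 1 uM final retinol and incubated 6 hr at 37 C before detection reagent was added for 30 min at room temperature.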

[5] = qHTS assay to identify small molecule agonists of the retinoic acid receptor (RAR) signaling pathway (AID 1159553)
Procedure, shortened: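 Cell line C3RL4, RARE luciferase reporter. Treatment: compounds in DMSO, 6 hr, 37 C, 5% CO2, after overnight plating. Detection: luminescence, 30 min RT after reagent.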

[6] = qHTS assay to identify small molecule antagonists of the estrogen related receptor signaling pathway with the pleiotropic PPARgamma coactivator (PGC) cell viability counter screen (AID 1224822;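 further: series mostly up to about 46 µM; viability read after 17.5 h compound exposure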)
Procedure, shortened: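 qHTS format, DMSO compound stocks pin-transferred onto PGC/ERR cells 6 h after plating; 17.5 h exposure at 37 C, then CellTiter-Fluor fluorescence.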

[7] = qHTS assay to identify small molecule antagonists of the estrogen related receptor (ERR) signaling pathway from Tox21 library - cell viability counter screen (AID 1224834); further: nearly all actives have a fitted effect of over 30% in size; further: potency means the concentration at half of the fitted maximal effect
Procedure, shortened: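 Viability readout (CellTiter-Fluor fluorescence, 30 min at 37 C) multiplexed with the ERR assay; cells treated 17.5 h at 37 C with compounds delivered in DMSO.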

[8] = target: Luciferin 4-monooxygenase (Photinus pyralis) (UniProt P08659); assay: qHTS assay to identify small molecule inhibitors of firefly luciferase (AID 1224835); further: series mostly up to about 120 µM; nearly all actives have a fitted effect of over 25% in size
Sequence of Luciferin 4-monooxygenase (Photinus pyralis) (P08659 whole entry, looked up): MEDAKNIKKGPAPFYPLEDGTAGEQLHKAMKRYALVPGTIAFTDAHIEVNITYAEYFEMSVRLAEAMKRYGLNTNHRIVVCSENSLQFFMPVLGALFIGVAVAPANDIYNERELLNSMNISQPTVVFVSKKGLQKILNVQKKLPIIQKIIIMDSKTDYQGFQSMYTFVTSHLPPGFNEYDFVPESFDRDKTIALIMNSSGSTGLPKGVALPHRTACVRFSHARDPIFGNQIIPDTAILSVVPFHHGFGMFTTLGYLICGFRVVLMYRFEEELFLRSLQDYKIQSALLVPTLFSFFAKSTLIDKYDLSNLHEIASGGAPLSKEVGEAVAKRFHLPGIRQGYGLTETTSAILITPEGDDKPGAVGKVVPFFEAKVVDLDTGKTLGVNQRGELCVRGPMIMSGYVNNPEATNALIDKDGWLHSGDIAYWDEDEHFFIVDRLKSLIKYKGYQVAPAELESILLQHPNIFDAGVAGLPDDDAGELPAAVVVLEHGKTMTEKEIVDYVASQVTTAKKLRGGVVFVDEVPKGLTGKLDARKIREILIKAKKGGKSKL
Procedure, shortened: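 Inhibition of purified Photinus luciferase is measured by luminescence. Substrate levels (D-luciferin, ATP) sit at their KM values. Each compound is tested in a concentration series.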

[9] = qHTS assay to identify small molecule agonists of the constitutive androstane receptor (CAR) signaling pathway - cell viability counter screen (AID 1224836); further: series mostly up to about 92 µM; nearly all actives have a fitted effect of over 45% in size
Procedure, shortened: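 Viability read-out: CellTiter-Fluor fluorescence after 23 h compound exposure at 37 C/5% CO2 in double-stable HepG2-CYP2B6-hCAR cells, with PK11195 present at 0.75 uM final; compounds tested in 15-point titration.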

[10] = qHTS assay to identify small molecule antagonists of the constitutive androstane receptor (CAR) signaling pathway - cell viability counter screen (AID 1224837); further: series mostly up to about 92 µM; nearly all actives have a fitted effect of over 45% in size
Procedure, shortened: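 Fluorescence from CellTiter-Fluor served as the viability signal. Human hepatoma HepG2 cells stably bearing hCAR and CYP2B6-2.2kb received compound plus CITCO (50 nM final) for 23 hr.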

[11] = target: Nuclear receptor subfamily 1 group I member 3 (Homo sapiens) (UniProt Q14994); assay: qHTS assay to identify small molecule antagonists of the constitutive androstane receptor (CAR) signaling pathway (AID 1224838);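 further: HepG2 cells stably expressing hCAR with CYP2B6 luciferase reporter stimulated by CITCO; nearly all actives have a fitted effect of over 40% in size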; further: potency means the concentration at half of the fitted maximal effect
Sequence of Nuclear receptor subfamily 1 group I member 3 (Homo sapiens) (Q14994 whole entry, looked up): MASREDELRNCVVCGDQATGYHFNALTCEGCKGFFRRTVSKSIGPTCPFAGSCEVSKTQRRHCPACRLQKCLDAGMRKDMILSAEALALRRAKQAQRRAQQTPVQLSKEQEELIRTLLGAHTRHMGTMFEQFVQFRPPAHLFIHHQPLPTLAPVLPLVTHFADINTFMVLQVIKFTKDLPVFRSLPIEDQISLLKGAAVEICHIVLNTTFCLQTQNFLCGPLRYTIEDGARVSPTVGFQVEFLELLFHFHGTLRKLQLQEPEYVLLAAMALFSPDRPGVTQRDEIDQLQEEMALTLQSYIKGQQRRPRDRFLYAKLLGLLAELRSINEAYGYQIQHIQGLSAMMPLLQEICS
Procedure, shortened: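 Quantitative HTS in double-stable HepG2-CYP2B6-hCAR cells. After 4 h plating, cells get compound (15 concentrations) and CITCO at 50 nM final, incubate 24 h at 37 C, then ONE-Glo luminescence is read.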

[12] = target: Nuclear receptor subfamily 1 group I member 3 (Homo sapiens) (UniProt Q14994); assay: qHTS assay to identify small molecule agonists of the constitutive androstane receptor (CAR) signaling pathway (AID 1224839);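 further: HepG2 cells stably carrying human CAR and a CYP2B6 luciferase reporter; series mostly up to about 92 µM; nearly all actives have a fitted effect of over 15% in size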
Procedure, shortened: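 Luminescence read-out (ONE-Glo, 30 min, room temperature) from double-stable HepG2-CYP2B6-hCAR cells exposed 24 h to 15-point compound series in presence of 0.75 uM PK11195 final.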

[13] = qHTS assay to identify small molecule antagonists of the estrogen related receptor signaling pathway with the pleiotropic PPARgamma coactivator (PGC) from Tox21 10K library - cell viability counter screen (AID 1224840; active means well fitted cell-killing curve with a large enough effect in the repeat runs, not every such curve was filed as active; further: nearly all actives have a fitted effect of over 40% in size)
Procedure, shortened: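 Compounds in DMSO, alongside positive and negative controls, were pinned onto PGC/ERR cells (2,000 per well). Exposure lasted 17.5 hours at 37 C, followed by a 30-minute CellTiter-Fluor incubation and fluorescence reading.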

[14] = qHTS assay to identify small molecule antagonists of the estrogen related receptor (ERR) signaling pathway (AID 1224819;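 further: luminescence from an ERR-driven luciferase reporter measured with One-Glo reagent; series mostly up to about 46 µM; nearly all actives have a fitted effect of over 50% in size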)
Procedure, shortened: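 LOPAC library screened for antagonism as reduced One-Glo luminescence in ERR reporter cells (2,000/well). Compounds were added after 6 h pre-incubation and left 18 h at 37C; reading followed a 30 min room-temperature reagent step.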

[15] = qHTS assay to identify small molecule agonists of the estrogen related receptor (ERR) signaling pathway (AID 1224820)
Procedure, shortened: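 Cells: ERR line from NTP, 2,000/well. Pre-incubation 6 h, 37 C/5% CO2. Compound (DMSO) pin transfer, 18 h 37 C. One-Glo, 30 min RT, luminescence.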

[16] = test system: estrogen-related receptor alpha (ERRalpha) with PGC-1alpha coactivator, human; assay: qHTS assay to identify small molecule antagonists of the estrogen related receptor signaling pathway with the pleiotropic PPARgamma coactivator (PGC) (AID 1224821; calls by dose curve;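 further: series mostly up to about 46 µM; lower luminescence signal means antagonism of PGC/ERR signalling; nearly all actives have a fitted effect of over 50% in size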)
Procedure, shortened: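 Luminescent read-out (One-Glo, 30 min at room temperature) following 18 h treatment of PGC/ERR cells at 37 C with compounds delivered in DMSO. Cells had settled 6 h at 37 C/5% CO2 before dosing.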

[17] = qHTS assay to identify small molecule agonists of the estrogen related receptor signaling pathway with the pleiotropic PPARgamma coactivator (PGC) (AID 1224823)
Procedure, shortened: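 Steps: plate PGC/ERR cells at 2,000 cells/well; incubate 6 h, 37 C/5% CO2; pin-transfer compounds (DMSO); incubate 18 h, 37 C; add One-Glo; 30 min RT; read luminescence.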

[18] = qHTS assay to identify small molecule antagonists of the estrogen related receptor signaling pathway with the pleiotropic PPARgamma coactivator (PGC) from Tox21 10K library (AID 1224841; call rule not given here)
Procedure, shortened: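 Compound exposure ran 18 hours at 37 C in PGC/ERR cells (2,000/well) that had first rested 6 hours in a 37 C/5% CO2 incubator. Luciferase activity was then detected with One-Glo after a 30-minute room-temperature step.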

[19] = qHTS assay to identify small molecule agonists of the estrogen related receptor signaling pathway with the pleiotropic PPARgamma coactivator (PGC) from Tox21 10K library (AID 1224842); further: nearly all actives have a fitted effect of over 15% in size
Procedure, shortened: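 Luminescence from One-Glo (30 min, room temperature) measured after PGC/ERR cells had 18 h at 37 C with pinned compound (23 nL in DMSO). Cells had been seeded at 2,000 per well and pre-incubated 6 h.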

[20] = qHTS assay to identify small molecule antagonists of the estrogen related receptor (ERR) signaling pathway - cell viability counter screen (AID 1224818);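 further: series mostly up to about 46 µM; viability measured after 17.5 h of compound exposure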
Procedure, shortened: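 Here, ERR cells are plated at 2,000 cells per well, allowed 6 h to attach, and treated with compounds in DMSO for 17.5 h at 37 C. CellTiter-Fluor is then added and fluorescence read after 30 min.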
On the % scale 0 is the no-effect control and ±100 the full control effect.

CN1CCC(=C2c3ccccc3CC(=O)c3sccc32)CC1
inactive: Potency [1] | Potency [2] | outcome [3] | Potency [4] | Potency [5] | outcome [6] | Potency [7] | Potency [8] | Potency [9] | Potency [10] | Potency [11] | Potency [12] | Potency [13]

CCn1nc(C(=O)O)c(=O)c2cc3c(cc21)OCO3
inactive: Potency [1] | Potency [2] | outcome [3] | Potency [4] | Potency [5] | outcome [14] | outcome [15] | outcome [16] | outcome [6] | outcome [17] | Potency [7] | Potency [8] | Potency [9] | Potency [10] | Potency [11] | Potency [13] | Potency [18] | outcome [19]

CC(=O)OCC(=O)[C@@]1(O)CC[C@H]2[C@@H]3CCC4=CC(=O)CC[C@]4(C)[C@H]3C(=O)C[C@@]21C
inactive: Potency [1] | Potency [2] | outcome [3] | Potency [4] | Potency [5] | outcome [6] | Potency [7] | Potency [8] | Potency [9] | Potency [10] | Potency [13]

NS(=O)(=O)c1cc2c(cc1Cl)NC(C1CC3C=CC1C3)NS2(=O)=O (stereo not given)
inactive: Potency [1] | Potency [2] | outcome [3] | Potency [4] | Potency [5] | outcome [20] | outcome [6] | Potency [7] | Potency [8] | Potency [9] | Potency [10] | Potency [11] | Potency [12] | Potency [13]

CCN(CC)CCNC(=O)c1cc(S(C)(=O)=O)ccc1OC
inactive: Potency [1] | Potency [2] | outcome [3] | Potency [4] | Potency [5] | outcome [6] | Potency [7] | Potency [8] | Potency [9] | Potency [10]

Cc1ccc(=O)n(-c2ccccc2)c1
inactive: Potency [1] | Potency [2] | outcome [3] | Potency [4] | Potency [5] | outcome [14] | outcome [15] | outcome [16] | outcome [6] | outcome [17] | Potency [7] | Potency [8] | Potency [9] | Potency [10] | Potency [11] | Potency [12] | Potency [13] | Potency [18]

C[N+](C)(C)CCCCCC[N+](C)(C)C
inactive and 16.8 µM (active): Potency [4]
inactive and 26.6 µM (active): Potency [11]
inactive and 10.7 µM (active): Potency [1]
inactive: Potency [2] | outcome [3] | Potency [5] | outcome [6] | Potency [7] | Potency [9] | Potency [10] | Potency [12]

OC(CCN1CCCCC1)(c1ccccc1)C1CC2C=CC1C2 (stereo not given)
inactive: Potency [1] | Potency [2] | outcome [3] | Potency [4] | Potency [5] | outcome [6] | Potency [7] | Potency [8] | Potency [9] | Potency [10] | Potency [11] | Potency [12] | Potency [13]

NCCCNCCSP(=O)(O)O
inactive: activation [1] 10.3% [at 6.98 µM] | activity change, negative = cytotoxicity [2] 8.34% [at 6.97 µM] | activity change, negative = cytotoxicity [3] 1.85% [at 8.39 µM] | activity, negative = inhibition [4] 8.45% [at 8.39 µM] | activation [5] -0.783% [at 8.36 µM] | outcome [20] | outcome [6] | viability change, negative = cytotoxic [7] 2.57% [at 8.39 µM] | activity change, negative = inhibition [8] 0.729% [at 10.5 µM] | viability change, negative = cytotoxic [9] 10.5% [at 8.39 µM] | activity change, negative = cytotoxicity [10] 2.76% [at 8.39 µM] | activity, negative = inhibition [11] -1.02% [at 8.39 µM] | activation [12] -1.23% [at 8.39 µM] | viability change, negative = cytotoxic [13] 11.6% [at 8.39 µM]

Nc1c2c(nc3ccccc13)CCCC2O (stereo not given)
inactive: Potency [1] | Potency [2] | outcome [3] | Potency [4] | Potency [5] | outcome [20] | outcome [14] | outcome [15] | outcome [16] | outcome [6] | outcome [17] | Potency [7] | Potency [8] | Potency [9] | Potency [10] | Potency [11] | Potency [12] | Potency [13] | Potency [18]

CCO/C([O-])=N/c1c[n+](N2CCOCC2)no1
inactive: Potency [1] | Potency [2] | outcome [3] | Potency [4] | Potency [5] | outcome [14] | outcome [15] | outcome [16] | outcome [6] | outcome [17] | Potency [7] | Potency [8] | Potency [9] | Potency [10] | Potency [13] | Potency [18] | outcome [19]

Nc1ccc(S(=O)(=O)Nc2ccnn2-c2ccccc2)cc1
inactive: Potency [1] | Potency [2] | activity change, negative = cytotoxicity [3] 2.06% [at 19 µM] | activity, negative = inhibition [4] -19.4% [at 19 µM] | Potency [5] | outcome [6] | viability change, negative = cytotoxic [7] -1.42% [at 19 µM] | viability change, negative = cytotoxic [9] 4.16% [at 19 µM] | activity change, negative = cytotoxicity [10] 3.82% [at 19 µM] | activity, negative = inhibition [11] 0.346% [at 19 µM] | activation [12] -2.19% [at 19 µM] | viability change, negative = cytotoxic [13] 2.18% [at 19 µM]

Nc1cc(=O)[nH]c(N)n1
inactive: Potency [1] | Potency [2] | outcome [3] | Potency [4] | Potency [5] | outcome [6] | Potency [7] | Potency [8] | Potency [9] | Potency [10] | Potency [11] | Potency [12] | Potency [13]

COc1ccc(CCN(C)CCCC(C#N)(c2cc(OC)c(OC)c(OC)c2)C(C)C)cc1OC (stereo not given)
active: Potency [7] 29.8 µM
inactive: Potency [1] | Potency [2] | outcome [3] | Potency [4] | Potency [5] | outcome [6] | Potency [8] | Potency [11] | Potency [12] | Potency [13]

NC(=O)c1cn(Cc2c(F)cccc2F)nn1
inactive: Potency [1] | Potency [2] | outcome [3] | Potency [4] | Potency [5] | outcome [20] | outcome [6] | Potency [7] | Potency [8] | Potency [10] | Potency [11] | Potency [12] | Potency [13]

Oc1ccc(C2CNCCc3c2cc(O)c(O)c3Cl)cc1 (stereo not given)
inactive: Potency [1] | Potency [2] | outcome [3] | Potency [4] | Potency [5] | outcome [6] | Potency [7] | Potency [8] | Potency [9] | Potency [10] | Potency [11] | Potency [12] | Potency [13]
